Experimental data reported in PubChem BioAssay (EPA / NIEHS).
Active and inactive are the calls of the source. Rule for the calls: active = hit-call score of the fitted dose curve at least 0.9, where 1 is the maximum; inactive = score below 0.9.

assay: ATG_RORE_CIS: Attagene CIS-FACTORIAL HepG2 Assay for human RAR-related Orphan Receptor Element (RORE) (AID 2282959); details: HepG2 Attagene cis-factorial RORE reporter, mRNA; actives raise or lower the signal
Description: ATG_CIS is a cell-based, multiplexed-readout assay that uses HepG2, a human liver cell line, with measurements taken at 24 hours after chemical dosing in a 24-well plate.ATG_RORE_CIS is one of 52 assay component(s) measured or calculated from the ATG_CIS assay. It is designed to make measurements of mRNA induction, a form of inducible reporter, as detected with fluorescence intensity signals by Reverse transcription polymerase chain reaction (RT-PCR) and Capillary electrophoresis technology.Data from the assay component ATG_RORE_CIS was analyzed into 1 assay endpoint. This assay endpoint, ATG_RORE_CIS, was analyzed with bidirectional fitting relative to DMSO as the negative control and baseline of activity. Using a type of inducible reporter, measures of mRNA for gain or loss-of-signal activity can be used to understand the reporter gene at the transcription factor-level as they relate to the gene RORA and RORB and RORC. Furthermore, this assay endpoint can be referred to as a primary readout, because this assay has produced multiple assay endpoints where this one serves a reporter gene function. To generalize the intended target to other relatable targets, this assay endpoint is annotated to the nuclear receptor intended target family, where the subfamily is orphan.
Human liver HepG2 cells are transiently transfected with multiple reporter transcription units (MRTUs) in 6-well plates using FuGene 6 reagent (Roche; 3 ml FuGene/1 mg DNA). The MRTU constructs are regulated by a cis-regulating element (promoter). […] A major difference between the CIS and TRANS system is that in CIS activities of endogenous TFs are measured, whereas the TRANS assay evaluates changes in activities of exogenous, chimeric NR-Gal4 proteins. […] At the end of 24 hour incubation, total RNA was isolated using TriZol reagent (Invitrogen). The isolated RNA is then reverse-transcribed using oligo(dT) primer and Mo-MLV reverse transcriptase (Invitrogen) with DNAse I (Ambion) treatment for 30 min. The one-tenth of the produced cDNA was amplified by PCR using Taq DNA polymerase (Invitrogen) and two reporter sequence-specific primers. The PCR products were fluorescently labeled by primer extension with 6-arboxyfluorescein (6-FAM) 5'-labeled reporter sequence-specific primer (2 min at 95 C, 20 s at 68 C and 10 min at 72 C) and these products were digested with 5U of HpaI (New England Biolabs) for 2h at 37 C. The fragments were purified using Qiaquick PCR columns (Qiagen), analyzed on an ABI 3130xL genetic analyzer (Applied Biosystems) with peak positions identified by using a set of X-rhodamine (ROX)-labeled MapMarker1000 molecular weight standards (BioVentures). The raw capillary electrophoresis data was processed using Attagraph software (Attagene).

outcome, inactive:
CCCCCC(CO)CCC (stereo not given)
CCCCCCC#CC(=O)OC
CCc1ccc(C=O)cc1
O=C(O)CCCCCCCCCCC(=O)O
C=C(C)[C@@H]1CCC2=CC(=O)C[C@@H](C)[C@]2(C)C1
CCCCCCCCCCCCN
CCN(CC)CCOC(=O)c1ccc(N)cc1
CCC(C)CCCC(C)(C)O (stereo not given)
CCCC/C=C\CCCCCCCCCC=O
CC1(CO)CN(c2ccccc2)NC1=O (stereo not given)
CN1Cc2c(N)cccc2C(c2ccccc2)C1 (stereo not given)
Cc1ccc(C=O)s1
C=C(C)C(=O)OCc1ccccc1
COC(=O)c1ccc(C)cc1
Cc1ccc(S)cc1
CC(=O)C(C)=O
CC(C)(C#N)c1cc(Cn2cncn2)cc(C(C)(C)C#N)c1
CNCCCC12CCC(c3ccccc31)c1ccccc12
CCCCNC(=O)NS(=O)(=O)c1ccc(C)cc1
NC(=O)c1ccccc1Cl
OC1C(O)C(O)C(O)C(O)C1O (stereo not given)
CCCCCCOC(=O)CC
N#Cc1ccc(CC(=NNC(=O)Nc2ccc(OC(F)(F)F)cc2)c2cccc(C(F)(F)F)c2)cc1
C=C[Si](OCC)(OCC)OCC
CC(C)C(C)(C)C(C)(C)C(C)(C)S
CC(C#N)(CCC(=O)O)N=NC(C)(C#N)CCC(=O)O (stereo not given)
C=CC(C)(CCC=C(C)C)OC=O (stereo not given)
CCCCCCCCCCCCOCCO
CCCCCCCCCCCCCC(=O)O
CC(C)(C)NC(N)=O
Cc1ccccc1C=O
CCCCCCCCCCCCCCCCCC(=O)OCC(CC)CCCC (stereo not given)
CCCCCCOC(=O)CCCCC
CC(=O)[C@H]1CC[C@H]2[C@@H]3CC=C4C[C@@H](O)CC[C@]4(C)[C@H]3CC[C@]12C
CC(C)(C)c1cc(CCC(=O)NN)cc(C(C)(C)C)c1O
COc1ccnc(CS(=O)c2nc3cc(OC(F)F)ccc3[nH]2)c1OC (stereo not given)
O=C(O)CCSCCC(=O)O
NCCOCCO
COc1ccc(Cl)cc1C
Cc1ccc(C(C)C)cc1O
